# Screening data deposited in PubChem BioAssay by National Center for Advancing Translational Sciences (NCATS).
# Rab9 promoter act: qHTS Assay for Rab9 Promoter Activators | Potency, µM (titrated, usually from 9.22 µM), for the others: at the highest dose activation, negative = inhibition, hits mostly activators | AID 485297, 2010 | hit rate 2.8% among 320,000 | Huh7 Rab9 promoter-luciferase reporter, luminescence, 24 h; also: % of control where 0% means no effect; nearly all actives have a fitted effect of over 60% in size
#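 Luminescence from Amplite-detected luciferase (10 minutes, ambient) reports Rab9 promoter activation. Before that, stable Rab9-luciferase Huh7 cells (1500/well, reduced-serum OP-MEM I plus 10% FBS) were exposed to compound for 24 hours at 37C.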
# NPC1 prom act: qHTS Assay for NPC1 Promoter Activators. Huh7 NPC1 promoter luciferase reporter, 24 h. Potency, µM (highest dose often 9.22 µM), inactives show top-dose activation, usual class: activators. hit rate 2.4% among 320,000; also: % of control where 0% means no effect; nearly all actives have a fitted effect of over 60% in size
#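 Huh7 reporter cells (NPC1 promoter driving luciferase) are dosed with compound for 24 h at 37 °C, 5% CO2; luciferase detection reagent is then added and luminescence measured after 10 min at ambient temperature.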
# SMN2 splice enh: qHTS Assay for Enhancers of SMN2 Splice Variant Expression; Potency, µM (titrated, usually from 46.1 µM), for inactives: at the highest dose activity change, positive = activation, most hits filed as activators; hit rate 2.8% among 210,000; HEK293 SMN2-luciferase splicing reporter, luminescence, 30-36 h; AID 1458, 2008; also: % of control where 0% means no effect; nearly all actives have a fitted effect of over 55% in size
#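 HEK293 cells carry an SMN2 minigene-luciferase reporter in which exon 7 inclusion puts luciferase in frame. Cells were seeded at 2000 cells/well, attached for 10-12 hours, then exposed to compounds for 30-36 hours at 37C before ONE-Glo luminescence.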
# ELG1 genotox: qHTS screen for small molecules that induce genotoxicity in human embryonic kidney (HEK293T) cells expressing luciferase-tagged ELG1; HEK293T ELG1-luciferase reporter, luminescence, 16 h; Potency, µM (top dose mostly 46 µM), without a hit: at the highest dose activity change, positive = activation, usual class: activators; hit rate 1.3% among 330,000; AID 504466, 2011; also: % of control where 0% means no effect; nearly all actives have a fitted effect of over 60% in size
#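 Genotoxic stress is detected as increased luminescence from luciferase-tagged ELG1 in HEK293T cells, measured with ONE-Glo after a 16 hr treatment at 37 °C.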
# FLuc modulator: qHTS profiling assay for firefly luciferase inhibitor/activator using purifed enzyme and Km concentrations of substrates (counterscreen for miR-21 project) | Luciferin 4-monooxygenase (Photinus pyralis), P08659 | purified FLuc, Km substrates, luminescence inhibition | Potency, µM (doses to about 57.5 µM), for inactives: at the highest dose activity change, negative = inhibition, hits mostly inhibitors | hit rate 6.9% among 360,000 | AID 588342, 2011;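 also: plate controls were vehicle for no effect and reference inhibitor for full effect; nearly all actives have a fitted effect of over 55% in size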
# Target sequence (P08659 whole entry, looked up): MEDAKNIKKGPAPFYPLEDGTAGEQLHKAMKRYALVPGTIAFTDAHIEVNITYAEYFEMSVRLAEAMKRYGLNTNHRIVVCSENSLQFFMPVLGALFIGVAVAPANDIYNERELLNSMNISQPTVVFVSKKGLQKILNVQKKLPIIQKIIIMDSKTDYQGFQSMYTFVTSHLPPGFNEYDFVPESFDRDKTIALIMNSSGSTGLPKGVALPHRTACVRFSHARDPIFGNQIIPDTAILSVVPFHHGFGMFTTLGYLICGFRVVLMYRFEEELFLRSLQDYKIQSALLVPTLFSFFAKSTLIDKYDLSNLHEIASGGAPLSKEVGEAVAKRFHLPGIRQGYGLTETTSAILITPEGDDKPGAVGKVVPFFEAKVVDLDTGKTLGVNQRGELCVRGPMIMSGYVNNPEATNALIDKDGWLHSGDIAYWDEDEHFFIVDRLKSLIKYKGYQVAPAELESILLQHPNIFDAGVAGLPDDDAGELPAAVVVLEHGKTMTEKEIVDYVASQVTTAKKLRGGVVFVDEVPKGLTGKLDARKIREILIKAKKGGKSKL
#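 Purified P. pyralis luciferase (10nM final) with 10uM D-luciferin and 10uM ATP (Km levels) in 50mM Tris acetate pH 7.5, 10mM Mg acetate, 0.01% Tween-20, 0.05% BSA; qHTS 6-point titration, ~60 µM downward; luminescence read.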
# Active calls of the source: *; ? = inconclusive; · = no result given; [ ] = another dose, or the depositor's remark. An excerpt weighted towards active compounds, which were near 7.4% of everything screened. Calls follow the shape of the dose curve; as a rule, active = well fitted curve in the direction sought with a large enough effect; inconclusive = small, poorly fitted or top-dose-only effect, or another doubt; inactive = no such curve, though single readings can be large; an effect the other way counts as inactive or inconclusive. Potency is read from the fitted curve at half-maximal effect.
SMILES,Rab9 promoter act,NPC1 prom act,SMN2 splice enh,ELG1 genotox,FLuc modulator
COc1ccc(/C=C2\N=C(C(C)(C)C)OC2=O)c(OC)c1,2%,-1%,·,-1%[9.26 µM],?
CCN1C(=O)C(Cc2nc3ccccc3c(=O)n2-c2ccc(OC)cc2)c2cc(C)ccc21 (configuration not stated),·,·,-5%,·,-9%
CC1=NC(=O)C(N=Nc2cccc(O)c2)N1c1ccccc1 (configuration not stated),7%,-6%,-11%,15µM*,6.7µM*
CC1(C)CC(=O)C(C=Nc2ccc(Cl)cn2)=C(O)C1,0%,-4%,-12%,2%,?
COc1cc(/C=N/Nc2ncnc3sc4c(c23)CCC4)ccc1O,-2%,1%,8%,?,2.4µM*
CCN(CCn1cccn1)C(=O)CCc1nnc(-c2ccc3c(c2)OCO3)o1,7%,0%,·,8%,-18%
Cn1c2cc([N+](=O)[O-])sc2c2cnn(Cc3ccccc3F)c(=O)c21,-11%,-16%,·,·,?
Cc1ccc(NC(=S)NC(=O)c2ccc(Br)o2)c(C)c1,2.8µM*,?,8.9µM*,?,9.5µM*
COC(=O)c1sc(NC(=O)Cc2cccs2)nc1C,27%,13%,?,21µM*,?
CC(=O)Nc1ccc(-c2cn3ccsc3n2)cc1,1.4µM*,1.6µM*,10µM*,5.8µM*,12µM*
COc1cc2c(cc1NC(=O)c1ccc3c(c1)OCO3)oc1ccccc12,3.2µM*,?,14µM*,12µM*,6.7µM*
CCOc1ccc(C(=O)NC(Cc2ccccc2)C(=O)OC)cc1 (configuration not stated),?,27%,8%,8%,4.8µM*
CCCC(=O)Nc1nc2ccc(OC)cc2s1,1.8µM*,0.89µM*,10µM*,?,7.6µM*
CC(C)(C)c1ccc(C(=O)CSc2n[nH]c(=O)[nH]c2=O)cc1,7%,4%,-26%,8%,12µM*
CCOc1ccc(-c2cc3c(=O)n(Cc4nc(-c5ccc(OC)cc5OC)oc4C)ccn3n2)cc1Cl,·,·,15%,·,-9%
CCc1ccc(OC(=O)Nc2ccccc2)cc1,?,-2%,·,9%,9.5µM*
O=C(N/N=C/c1cccnc1)c1ccccc1,11%,16%,·,10%,?
Nc1ccc2oc(=O)c(-c3ccccc3)cc2c1,19%,?,·,?,?
C/C(=N\NC(=O)c1ccccc1O)c1c(O)cc(C)oc1=O,?,29%,?,19%,15µM*
Cc1cc(-c2ccccc2)n2ncc(-c3ccccc3)c2n1,0.5µM*,2.8µM*,-52%,0.21µM*,0.19µM*
CSc1nsc(SCC(=O)Nc2ccc(OC(C)=O)cc2)n1,?,21%,?,?,?
CS(=O)(=O)N1CCc2cc(C(=O)Nc3ccc(Cl)c(C(F)(F)F)c3)ccc21,·,·,-18%,·,-2%
O=C(c1ccco1)N1CCC2(CCCN(c3ccncc3)C2)CC1,·,·,-29%,·,·
Cc1ccc(NC(=O)Cn2cc(S(=O)(=O)N3CCCC3)c(S(=O)(=O)N3CCCC3)c2)cc1F,·,·,·,·,-12%
O=C1C=CC(=O)c2c1ccc1c2ccc2ccccc21,·,·,-13%[20.6 µM],·,·
SMILES,Rab9 promoter act,NPC1 prom act,SMN2 splice enh,ELG1 genotox,FLuc modulator
Cc1cc(C(=O)CSc2nc3ccc(Cl)cc3[nH]2)c(C)n1C,1%,-2%,19%,0%,-17%
CCOc1ccc(-c2nc(SCC(=O)Nc3cc(F)ccc3F)n3[nH]c(=O)cc3n2)cc1,·,·,·,·,-1%
Cc1ccc2c(=O)cc(C(=O)Nc3sc4c(c3C(=O)NCc3ccco3)CCCC4)oc2c1C,·,·,4%,·,-1%
O=C(Nc1cccc([N+](=O)[O-])c1)c1ccc(-c2ccccc2)cc1,26%,12%,2%,5%,-16%
CCOc1cc(C(=O)Nc2ccc3oc(-c4ccc(CC)cc4)nc3c2)cc(OCC)c1OCC,·,·,-13%,·,-10%
O=C(Nc1ccc2c(c1)OCO2)Nc1ccc(F)cc1F,1.4µM*,1.4µM*,·,?,6µM*
COc1ccccc1CCNC(=O)C(=O)NCC(c1ccco1)S(=O)(=O)c1ccc(C)cc1 (configuration not stated),·,·,·,·,-8%
CCc1ccc(NC(=O)Cc2ccc(OC)cc2)cc1,3%,18%,?,13%,?
CCOc1ccc(C(=O)Nc2cccc(NC(=O)c3ccc(C(C)(C)C)cc3)c2)cc1Br,·,·,?,·,1.5µM*
CCOc1ccccc1NC(=O)c1ccc2ccccc2c1,?,?,·,0%,21µM*
COc1ccccc1N1CCN(C(=O)c2cc(CC(C)C)on2)CC1,·,·,0%,·,-2%
Cn1c2cc(B(O)O)sc2c2cnn(Cc3c(F)cccc3Cl)c(=O)c21,2%,-11%,·,·,-1%
Cc1cc(Cl)c2oc(C(=O)NC3CCC(O)CC3)c(C)c2c1 (configuration not stated),9%,3%,·,?,-18%
c1ccc(-c2csc(Nc3nc(N4CCOCC4)nc(N4CCOCC4)n3)n2)cc1,-9%,-5%,-14%,1%,3%
CC(C)(C)C1CCc2onc(C(=O)Nc3sc4c(c3C(N)=O)CCCC4)c2C1 (configuration not stated),·,·,-2%,·,-16%
Cn1c(O)c(/C=C2\C=Nc3ccccc32)sc1=Nc1ccc(C(=O)O)cc1,11%,2%,·,0%,?
O=C(Nc1cccc(-c2ccc(N3CCCCC3)nn2)c1)c1ccco1,2.8µM*,4µM*,·,1.6µM*,0.38µM*
COc1ccc2c(c1)OC/C(=C/c1ccc(O)c(O)c1)C2=O,·,·,3%,·,·
N#Cc1ccc(NC(=O)C2Cc3ccccc3CN2S(=O)(=O)c2ccc(F)cc2)cc1 (configuration not stated),·,·,-10%,·,-3%
C/C(Cc1ccccc1)=N\NC(=O)c1ccc(F)cc1,0%,4%,-36%[1.84 µM],4%,-9%
CCOC(=O)c1c(NC(=O)c2cc3ccccc3c(=O)o2)sc2c1CCC(C(C)(C)C)C2 (configuration not stated),·,·,-4%,·,17µM*
Cc1ccc(NC(=O)CSc2nc(N)c3cc4c(nc3n2)CCCC4)cc1,15%,17%,4%,1%,2.1µM*
COc1ccccc1C1=NNC(=NCc2ccccc2)SC1,20%,11%,-5%,6%,?
Cc1cccc(/C=N/Nc2nncc3ccccc23)c1,0.32µM*,0.56µM*,2.5µM*,0.46µM*,0.85µM*
CCOC(=O)c1sc(NC(=O)c2cccs2)cc1C,1.8µM*,1.4µM*,14µM*,2.1µM*,1.2µM*
COc1cc(C)ccc1OCc1cc(C(=O)N(Cc2c(C)nn(C)c2C)C2CC2)no1,?,?,·,14%,12µM*
